# According to the supplement of paper PMC12282887:
# ± gives the standard deviation of the averaged measurements.
# Assays:
# Experiment in all cases: promoter activity interaction Z-score (Lux/OD deviation from empty-vector control); higher = stronger promoter induction by the compound
# [1] = system: E. coli BW25113 robp lux reporter
# Procedure, shortened: (§1)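 Wild-type E. coli BW25113 and three single-gene deletion strains, each carrying a low-copy luxCDABE promoter reporter, were grown at 37°C in 40 µl LB Lennox per well of a 384-well plate. Every compound was applied at four 1:2 dilutions in biological duplicates, and OD600 and luminescence were read every 30 min for 12 h. Integration covered 0–8 h for wild type and 1–9 h for deletion strains, and wells under 10% of the median growth value were removed. Scores are Z-transformed residuals of growth-normalised luminescence fitted against a control.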
# [2] = system: E. coli BW25113 soxSp lux reporter
# Procedure, shortened: as §1
# [3] = system: E. coli BW25113 tolCp lux reporter
# Procedure, shortened: as §1
# [4] = 7 µg/ml, genetic background: wild type
# [5] = 7 µg/ml, genetic background: ΔmarA
# [6] = 7 µg/ml, genetic background: Δrob
# [7] = 7 µg/ml, genetic background: ΔsoxS
# [8] = 14 µg/ml, genetic background: wild type
# [9] = 14 µg/ml, genetic background: ΔmarA
# [10] = 14 µg/ml, genetic background: Δrob
# [11] = 14 µg/ml, genetic background: ΔsoxS
# [12] = 28 µg/ml, genetic background: wild type
# [13] = 28 µg/ml, genetic background: ΔmarA
# [14] = 28 µg/ml, genetic background: Δrob
# [15] = 28 µg/ml, genetic background: ΔsoxS
# [16] = 56.1 µg/ml, genetic background: wild type
# [17] = 56.1 µg/ml, genetic background: ΔmarA
# [18] = 56.1 µg/ml, genetic background: Δrob
# [19] = 56.1 µg/ml, genetic background: ΔsoxS
compound,measurement,setting,value
COc1cc(NS(=O)(=O)c2ccc(N)cc2)ncn1 [Sulfamonomethoxine],promoter activity interaction Z-score,[1]; [4],1.09 ± 0.49
same,promoter activity interaction Z-score,[1]; [5],0.0134 ± 0.083
same,promoter activity interaction Z-score,[1]; [6],-0.027 ± 0.51
same,promoter activity interaction Z-score,[1]; [7],-0.114 ± 0.21
same,promoter activity interaction Z-score,[1]; [8],1.2 ± 0.46
same,promoter activity interaction Z-score,[1]; [9],-0.0907 ± 0.34
same,promoter activity interaction Z-score,[1]; [10],0.416 ± 0.81
same,promoter activity interaction Z-score,[1]; [11],-0.326 ± 0.46
same,promoter activity interaction Z-score,[1]; [12],0.911 ± 0.12
same,promoter activity interaction Z-score,[1]; [13],1.16 ± 0.43
same,promoter activity interaction Z-score,[1]; [14],0.643 ± 0.1
same,promoter activity interaction Z-score,[1]; [15],0.227 ± 0.12
same,promoter activity interaction Z-score,[1]; [16],2 ± 0.41
same,promoter activity interaction Z-score,[1]; [17],2.2238 ± 0.0018
same,promoter activity interaction Z-score,[1]; [18],1.45 ± 0.23
same,promoter activity interaction Z-score,[1]; [19],1.99 ± 0.18
same,promoter activity interaction Z-score,[2]; [4],-0.238 ± 0.08
same,promoter activity interaction Z-score,[2]; [5],-0.23 ± 0.096
same,promoter activity interaction Z-score,[2]; [6],-0.34 ± 0.09
same,promoter activity interaction Z-score,[2]; [7],-0.327 ± 0.54
same,promoter activity interaction Z-score,[2]; [8],-0.126 ± 0.13
same,promoter activity interaction Z-score,[2]; [9],-0.374 ± 0.052
same,promoter activity interaction Z-score,[2]; [10],-0.287 ± 0.064
same,promoter activity interaction Z-score,[2]; [11],-0.322 ± 0.51
same,promoter activity interaction Z-score,[2]; [12],-0.403 ± 0.15
same,promoter activity interaction Z-score,[2]; [13],-0.289 ± 0.029
same,promoter activity interaction Z-score,[2]; [14],-0.503 ± 0.07
same,promoter activity interaction Z-score,[2]; [15],-0.224 ± 0.42
same,promoter activity interaction Z-score,[2]; [16],-0.28 ± 0.14
same,promoter activity interaction Z-score,[2]; [17],-0.0803 ± 0.1
same,promoter activity interaction Z-score,[2]; [18],-0.502 ± 0.17
same,promoter activity interaction Z-score,[2]; [19],-0.113 ± 0.36
same,promoter activity interaction Z-score,[3]; [4],-0.23 ± 0.84
same,promoter activity interaction Z-score,[3]; [5],0.608 ± 0.35
same,promoter activity interaction Z-score,[3]; [6],0.27 ± 0.051
same,promoter activity interaction Z-score,[3]; [7],-0.223 ± 1.2
same,promoter activity interaction Z-score,[3]; [8],1.12 ± 0.49
same,promoter activity interaction Z-score,[3]; [9],-0.382 ± 0.79
same,promoter activity interaction Z-score,[3]; [10],-0.826 ± 0.66
same,promoter activity interaction Z-score,[3]; [11],0.183 ± 1.1
same,promoter activity interaction Z-score,[3]; [12],-0.0377 ± 0.24
same,promoter activity interaction Z-score,[3]; [13],1.63 ± 0.99
same,promoter activity interaction Z-score,[3]; [14],-0.142 ± 0.15
same,promoter activity interaction Z-score,[3]; [15],0.453 ± 0.22
same,promoter activity interaction Z-score,[3]; [16],0.726 ± 1
same,promoter activity interaction Z-score,[3]; [17],0.457 ± 1.5
same,promoter activity interaction Z-score,[3]; [18],-0.189 ± 0.24
same,promoter activity interaction Z-score,[3]; [19],0.283 ± 0.55
